{"source": "PubChem BioAssay AID651548", "about": "(Broad Institute, 2012)", "note": "Screen size: about 57,000 compounds; about 200 (0.35%) were called active.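 How the source made its calls: active means mean inhibition of replicates at least 50% and every single replicate also reaching 50%; inconclusive means mean inhibition at least 50% but some replicate falls below 50%; inactive means mean inhibition under 50%.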 Many of the other results were omitted from the sample, so actives are more common in it than they were."}
{"target": "Histone-lysine N-methyltransferase EZH2 (Homo sapiens) (UniProt Q15910)", "sequence (Q15910 whole entry, looked up)": "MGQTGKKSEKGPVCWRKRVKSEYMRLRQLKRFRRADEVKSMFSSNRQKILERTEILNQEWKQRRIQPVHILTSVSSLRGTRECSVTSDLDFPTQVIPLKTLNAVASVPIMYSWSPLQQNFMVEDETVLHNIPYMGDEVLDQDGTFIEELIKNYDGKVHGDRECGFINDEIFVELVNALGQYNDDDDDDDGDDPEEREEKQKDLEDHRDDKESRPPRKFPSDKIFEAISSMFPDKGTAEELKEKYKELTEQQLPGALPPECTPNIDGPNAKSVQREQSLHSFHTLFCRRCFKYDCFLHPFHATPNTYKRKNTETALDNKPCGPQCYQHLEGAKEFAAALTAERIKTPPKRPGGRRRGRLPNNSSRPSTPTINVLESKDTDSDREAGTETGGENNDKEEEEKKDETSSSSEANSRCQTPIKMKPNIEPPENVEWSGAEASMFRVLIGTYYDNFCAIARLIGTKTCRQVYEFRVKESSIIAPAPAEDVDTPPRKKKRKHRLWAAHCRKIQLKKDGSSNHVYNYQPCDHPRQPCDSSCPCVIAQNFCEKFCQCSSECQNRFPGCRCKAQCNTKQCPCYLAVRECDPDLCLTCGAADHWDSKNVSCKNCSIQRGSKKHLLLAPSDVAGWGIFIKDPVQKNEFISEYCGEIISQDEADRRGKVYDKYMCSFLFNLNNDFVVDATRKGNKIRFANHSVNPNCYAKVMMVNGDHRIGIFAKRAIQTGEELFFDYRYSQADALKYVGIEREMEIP", "assay": "inhibition of PRC2 H3K27 methylation – biochemical, DELFIA time-resolved fluorescence, single point, primary screen (AID 651548);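 further: dimethyl H3K27 on biotinylated H3 21-44 peptide detected by antibody; plate controls were median neutral control wells for no effect and median positive control wells for full effect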", "details": "DELFIA TRF, 1 h, at 12.5 µM, stronger effect = higher value"}
{"smiles": "COc1ccccc1-c1cccc(-c2nc(C(=O)N3CCN(C)CC3)cc3c2[C@H](CCO)N([S@@](=O)C(C)(C)C)C3)c1", "inhibition": "1.13% (inactive)"}
{"smiles": "CCCC(=O)Nc1ccc2c(c1)C(=O)N(C)C[C@@H](OC)[C@@H](C)CN(C(=O)CC)[C@H](C)CO2", "inhibition": "8.4% (inactive)"}
{"smiles": "CN(C)C(=O)C[C@H]1CC[C@H](NC(=O)NC2CCCC2)[C@@H](CO)O1", "inhibition": "6.6% (inactive)"}
{"smiles": "CO[C@@H]1CN(C)C(=O)c2cc(NC(C)=O)ccc2OC[C@@H](C)N(C(=O)NC2CCCCC2)C[C@H]1C", "inhibition": "3.91% (inactive)"}
{"smiles": "CO[C@@H]1CN(C)C(=O)c2cc(NC(=O)c3cnccn3)ccc2OC[C@@H](C)N(CC2CC2)C[C@H]1C", "inhibition": "-3.51% (inactive)"}
{"smiles": "CO[C@@H]1CN(C)C(=O)c2cc(NC(=O)c3cnccn3)ccc2OC[C@@H](C)N(C(=O)C2CC2)C[C@@H]1C", "inhibition": "3.91% (inactive)"}
{"smiles": "O=C(C[C@H]1C=C[C@H](NC(=O)Nc2ccc(C(F)(F)F)cc2)[C@@H](CO)O1)NCCN1CCCC1", "inhibition": "11.8% (inactive)"}
{"smiles": "C/C=C1/[C@H](O[C@@H]2O[C@H](CO)[C@@H](O)[C@H](O)[C@H]2O)OC=C2C(=O)O[C@@H]3C[C@@H](C(C)CO)[C@H](COC(=O)C[C@H]21)[C@H]3C", "note": "(some centres not stated)", "inhibition": "-12.8% (inactive)"}
{"smiles": "O=C(C[C@H]1C=C[C@@H](NC(=O)c2ccc(F)cc2)[C@@H](CO)O1)NCCc1ccncc1", "inhibition": "-4.57% (inactive)"}
{"smiles": "COc1cccc(-c2cnc3c(c2)C(=O)N([C@H](C)CO)C[C@@H](C)[C@H](CN(C)Cc2ccc(F)cc2)O3)c1", "inhibition": "10% (inactive)"}
{"smiles": "COc1ccccc1NC(=O)N[C@H]1CC[C@@H](CC(=O)N[C@@H](C)c2ccccc2)O[C@H]1CO", "inhibition": "-11.3% (inactive)"}
{"smiles": "CO[C@@H]1CN(C)C(=O)c2cc(NC(=O)C3CCOCC3)ccc2OC[C@@H](C)NC[C@@H]1C", "inhibition": "5.55% (inactive)"}
{"smiles": "CN1CCN(C(=O)C[C@@H]2C[C@@H]3c4cc(NC(=O)c5ccc6c(c5)OCO6)ccc4O[C@@H]3[C@H](CO)O2)CC1", "inhibition": "-2.8% (inactive)"}
{"smiles": "COCC(=O)Nc1ccc2c(c1)OC[C@H](C)N(Cc1ccccc1OC)C[C@@H](C)[C@@H](OC)CN(C)C2=O", "inhibition": "-9.26% (inactive)"}
{"smiles": "CCCNC(=O)Nc1ccc2c(c1)C(=O)N(C)C[C@H](OC)[C@H](C)CN(Cc1ccncc1)[C@H](C)CO2", "inhibition": "-16.3% (inactive)"}
{"smiles": "COc1ccccc1NC(=O)N[C@H]1CC[C@H](CCNS(=O)(=O)c2ccc(Cl)cc2)O[C@H]1CO", "inhibition": "47.2% (inactive)"}
{"smiles": "O=C(N[C@H]1CC[C@H](CCNS(=O)(=O)c2ccc(F)cc2)O[C@H]1CO)C1CCCC1", "inhibition": "-3.3% (inactive)"}
{"smiles": "COc1cccc(S(=O)(=O)N[C@H]2C=C[C@@H](CC(=O)NCc3ccc(F)cc3)O[C@@H]2CO)c1", "inhibition": "13.3% (inactive)"}
{"smiles": "C[C@@H]1CN([C@@H](C)CO)C(=O)c2cc(C3=CCCC3)cnc2O[C@H]1CN(C)C(=O)c1ccccn1", "inhibition": "-1.13% (inactive)"}
{"smiles": "C[C@@H]1CN([C@@H](C)CO)S(=O)(=O)c2ccc(C#CCC3CCCC3)cc2O[C@@H]1CN(C)C", "inhibition": "-6.13% (inactive)"}
{"smiles": "O=C(C[C@H]1C=C[C@H](NC(=O)c2cccc(F)c2)[C@@H](CO)O1)NCc1ccc(Oc2ccccc2)cc1", "inhibition": "-0.132% (inactive)"}
{"smiles": "CN(C)CC(=O)N[C@H]1CC[C@@H](CCNC(=O)C2CCCC2)O[C@@H]1CO", "inhibition": "4.19% (inactive)"}
{"smiles": "O=C(C[C@@H]1C[C@H]2c3cc(NC(=O)CC4CC4)ccc3O[C@H]2[C@@H](CO)O1)NCc1ccc2c(c1)OCO2", "inhibition": "-6.28% (inactive)"}
{"smiles": "CCC(=O)N1C[C@@H](C)[C@H](OC)CN(C)C(=O)c2ccc(NC(=O)COC)cc2OC[C@@H]1C", "inhibition": "2.05% (inactive)"}
{"smiles": "COCC(=O)Nc1ccc2c(c1)C(=O)N(C)C[C@H](OC)[C@@H](C)CN(CC1CC1)[C@@H](C)CO2", "inhibition": "9.52% (inactive)"}
{"smiles": "C[C@H]1CN([C@@H](C)CO)S(=O)(=O)c2ccc(C#CC3CCCC3)cc2O[C@@H]1CN(C)C(=O)c1cccc(F)c1", "inhibition": "14.8% (inactive)"}
{"smiles": "CO[C@@H]1CN(C)C(=O)c2ccc(NC(=O)c3ccccn3)cc2OC[C@@H](C)N(C(=O)C2CCCCC2)C[C@H]1C", "inhibition": "-0.858% (inactive)"}
{"smiles": "CO[C@@H]1CN(C)C(=O)c2cc(NC(=O)c3ccccc3)ccc2OC[C@@H](C)N(C(C)=O)C[C@@H]1C", "inhibition": "4.81% (inactive)"}
{"smiles": "CCCCc1nn(-c2ccccc2C(F)(F)F)c(=O)n1Cc1ccc(-c2ccccc2S(=O)(=O)NC(=O)c2sccc2C)cc1", "inhibition": "62% (active)"}
{"smiles": "O=C(C[C@H]1C[C@H]2c3cc(NC(=O)C4CCC4)ccc3O[C@H]2[C@@H](CO)O1)NCc1ccc(Cl)cc1", "inhibition": "-2.37% (inactive)"}
{"smiles": "CCOC(=O)C1CCCN(C(=O)c2c[nH]n3c(=O)c(Cc4ccc(Cl)cc4)c(C)nc23)C1", "note": "(configuration not stated)", "inhibition": "11.7% (inactive)"}
{"smiles": "CCNC(=O)C[C@@H]1CC[C@@H](NC(=O)NC2CCCCC2)[C@H](CO)O1", "inhibition": "-1.26% (inactive)"}
{"smiles": "COCC(=O)N(C)C[C@@H]1Oc2cc(C#CCC(C)C)ccc2S(=O)(=O)N([C@@H](C)CO)C[C@@H]1C", "inhibition": "7.89% (inactive)"}
{"smiles": "CCCCCc1ccc(/C=C/C(=O)Nc2ccccc2C(=O)O)cc1", "inhibition": "61.8% (active)"}
{"smiles": "C[C@@H]1CN([C@H](C)CO)S(=O)(=O)c2ccc(C#Cc3ccccc3F)cc2O[C@@H]1CN(C)C(=O)c1ccc2c(c1)OCO2", "inhibition": "-7.72% (inactive)"}
{"smiles": "CCC(=O)Nc1ccc2c(c1)C(=O)N(C)C[C@H](OC)[C@@H](C)CN(Cc1cccnc1)[C@H](C)CO2", "inhibition": "2.36% (inactive)"}
{"smiles": "CC(C)(C)S(=O)N1Cc2cc(C(=O)O)nc(-c3cccc(-c4cc5ccccc5o4)c3)c2[C@@H]1CCO", "note": "(some centres not stated)", "inhibition": "9.63% (inactive)"}
{"smiles": "CN(C)C(=O)C[C@H]1C[C@H]2c3cc(NC(=O)Nc4ccc(C(F)(F)F)cc4)ccc3O[C@H]2[C@@H](CO)O1", "inhibition": "-22.5% (inactive)"}
{"smiles": "C[C@@H]1CN([C@H](C)CO)C(=O)c2cc(NC(=O)CCCN(C)C)ccc2O[C@@H](C)CCCCO[C@H]1CN(C)CC1CCCCC1", "inhibition": "-6.09% (inactive)"}
{"smiles": "CO[C@@H]1CN(C)C(=O)c2cc(NC(=O)c3ccc(F)cc3)ccc2OC[C@H](C)NC[C@@H]1C", "inhibition": "8.13% (inactive)"}
{"smiles": "CO[C@H]1CN(C)C(=O)c2cc(NC(=O)Nc3ccccc3F)ccc2OC[C@@H](C)N(CCC(F)(F)F)C[C@@H]1C", "inhibition": "-15.8% (inactive)"}
{"smiles": "CC1=COC(O[C@@H]2O[C@H](CO)[C@@H](O)[C@H](O)[C@H]2O)C2C1CC(O)C2CO", "note": "(some centres not stated)", "inhibition": "58.6% (active)"}
{"smiles": "O=C(N[C@H]1CC[C@@H](CCNC(=O)C2CCC2)O[C@@H]1CO)c1ccncc1", "inhibition": "-3.82% (inactive)"}
{"smiles": "COCC#Cc1cnc2c(c1)C(=O)N([C@H](C)CO)C[C@H](C)[C@H](CN(C)C(=O)Nc1cc(F)ccc1F)O2", "inhibition": "0.676% (inactive)"}
{"smiles": "C[C@@H]1CCCCO[C@@H](CN(C)Cc2ccncc2)[C@H](C)CN([C@H](C)CO)C(=O)c2cc(NC(=O)CCC(F)(F)F)ccc2O1", "inhibition": "0.938% (inactive)"}
{"smiles": "C[C@@H]1CN([C@H](C)CO)S(=O)(=O)c2ccc(-c3ccccc3)cc2O[C@H]1CN(C)C(=O)C1CCC1", "inhibition": "-4.42% (inactive)"}
{"smiles": "O=C(C[C@@H]1C[C@@H]2c3cc(NC(=O)NC4CCCC4)ccc3O[C@@H]2[C@H](CO)O1)NCC(F)(F)F", "inhibition": "3.2% (inactive)"}
{"smiles": "CCC(=O)Nc1ccc2c(c1)C(=O)N(C)C[C@H](OC)[C@@H](C)CN(C(=O)c1cnccn1)[C@@H](C)CO2", "inhibition": "11.1% (inactive)"}
{"smiles": "COc1ccc(NC(=O)N[C@H]2CC[C@@H](CCNS(=O)(=O)c3cccc(Cl)c3)O[C@H]2CO)cc1", "inhibition": "-37.3% (inactive)"}
{"smiles": "CN(C)Cc1cn(CC[C@H]2CC[C@H](NC(=O)Nc3ccccc3F)[C@@H](CO)O2)nn1", "inhibition": "24.4% (inactive)"}
{"smiles": "COCC(=O)N(C)C[C@@H]1Oc2ncc(C#C[C@H](C)O)cc2C(=O)N([C@@H](C)CO)C[C@@H]1C", "inhibition": "-0.468% (inactive)"}
{"smiles": "COc1cccc(S(=O)(=O)Nc2ccc3c(c2)[C@@H]2C[C@@H](CC(=O)NCc4ccc(Cl)cc4)O[C@H](CO)[C@@H]2O3)c1", "inhibition": "-2.95% (inactive)"}
{"smiles": "COc1cccc(-c2cnc3c(c2)C(=O)N([C@@H](C)CO)C[C@H](C)[C@H](CN(C)C(C)=O)O3)c1", "inhibition": "1.62% (inactive)"}
{"smiles": "O=S(=O)(NCC[C@H]1CC[C@@H](NS(=O)(=O)c2ccccc2Cl)[C@@H](CO)O1)c1ccc(Cl)cc1", "inhibition": "-8.5% (inactive)"}
{"smiles": "CCCNC(=O)Nc1ccc2c(c1)C(=O)N(C)C[C@@H](OC)[C@H](C)CN(C(=O)C1CCCCC1)[C@H](C)CO2", "inhibition": "4.24% (inactive)"}
{"smiles": "O=C(C[C@@H]1C[C@@H]2c3cc(NC(=O)C4CCC4)ccc3O[C@@H]2[C@@H](CO)O1)NCCN1CCCCC1", "inhibition": "-3.85% (inactive)"}
{"smiles": "C[C@H]1CN([C@@H](C)CO)C(=O)c2cc(Br)cnc2O[C@@H]1CN(C)S(=O)(=O)c1ccc(F)cc1", "inhibition": "30.8% (inactive)"}
{"smiles": "COCC(=O)N(C)C[C@@H]1Oc2ncc(-c3ccccc3OC)cc2C(=O)N([C@@H](C)CO)C[C@@H]1C", "inhibition": "16.6% (inactive)"}
{"smiles": "C[C@@H]1CCCCO[C@H](CN(C)C)[C@H](C)CN([C@@H](C)CO)C(=O)c2cc(NS(=O)(=O)c3ccccc3)ccc2O1", "inhibition": "-7.21% (inactive)"}
{"smiles": "OC[C@H]1O[C@@H](OCc2ccccc2)[C@H](O[C@@H]2OC[C@](O)(CO)[C@H]2O)[C@@H](O)[C@@H]1O", "inhibition": "10.5% (inactive)"}
{"smiles": "O=C(C[C@@H]1C=C[C@H](NC(=O)C2CCOCC2)[C@H](CO)O1)NCc1ccncc1", "inhibition": "7.09% (inactive)"}
{"smiles": "CC(C)NC(=O)N[C@@H]1CC[C@H](CC(=O)NCCN2CCCC2)O[C@@H]1CO", "inhibition": "-11.4% (inactive)"}
